# SARS PLpro yeast – SARS-CoV PLP inhibition in yeast. S. cerevisiae expressing SARS-CoV PLpro, growth rescue. Potency, µM (highest dose often 32.9 µM), for inactives: at the highest dose activity, positive = growth rescue, usual class: activators. 0.19% of 330,000 active; calls by dose curve; further: 0% is about no effect; nearly all actives have a fitted effect of over 55% in size
# AmpC inh no detg – blocks E. coli AmpC beta-lactamase in detergent-free assay | AmpC nitrocefin hydrolysis, absorbance 480 nm, 0.0001% Triton | Potency, µM (doses to about 57.1 µM), without a hit: at the highest dose activity change, negative = inhibition, actives largely listed as inhibitors | 0.52% of 330,000 active;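 further: plate controls were no compound for no effect and no enzyme for full effect; nearly all actives have a fitted effect of over 20% in size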
# Target sequence (P00811 whole entry, looked up): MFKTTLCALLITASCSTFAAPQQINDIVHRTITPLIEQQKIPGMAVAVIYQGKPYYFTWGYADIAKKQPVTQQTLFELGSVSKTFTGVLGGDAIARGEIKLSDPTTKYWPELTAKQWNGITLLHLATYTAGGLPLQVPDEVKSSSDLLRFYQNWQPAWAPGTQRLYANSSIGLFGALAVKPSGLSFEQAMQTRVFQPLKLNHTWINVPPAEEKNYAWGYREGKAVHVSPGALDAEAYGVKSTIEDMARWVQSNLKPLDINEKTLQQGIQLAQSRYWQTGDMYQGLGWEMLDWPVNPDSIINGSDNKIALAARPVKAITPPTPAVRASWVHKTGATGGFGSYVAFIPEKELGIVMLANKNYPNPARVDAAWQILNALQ
#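 AmpC (5.3 nM in the dispensed reagent) in 20 mM phosphate pH 7.0 with 0.01% (detergent screen) or 0.0001% Triton X-100 was preincubated with compounds for 15 min at room temperature. Nitrocefin was then added from an 800 uM solution, and hydrolysis was followed at 480 nm.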
# AmpC detergent – inhibitors of E. coli AmpC beta-lactamase with detergent; AmpC hydrolysis of nitrocefin, absorbance 480 nm, 0.01% Triton; AID 485294; Potency, µM (top dose mostly 114 µM), without a hit: at the top dose activity change, negative = inhibition, most hits filed as inhibitors; 0.041% of 370,000 active; P00811;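 further: 0% = no-compound wells and -100% = no-enzyme wells; nearly all actives have a fitted effect of over 25% in size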
#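 AmpC (5.3 nM in the dispensed reagent) in 20 mM phosphate pH 7.0 with 0.01% (detergent screen) or 0.0001% Triton X-100 was preincubated with compounds for 15 min at room temperature. Nitrocefin was then added from an 800 uM solution, and hydrolysis was followed at 480 nm.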
# Sm TGR block – S. mansoni TGR enzyme inhibition; Q962Y6; purified TGR, DTNB reduction, TNB absorbance 405 nm; Potency, µM (highest dose often 114 µM), without a hit: at the highest dose activity change, negative = inhibition, actives largely listed as inhibitors; 3% of 360,000 active; AID 485364; further: on the % scale 0 is the no-effect control and ±100 the full control effect; nearly all actives have a fitted effect of over 60% in size
#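 TGR 20 nM + NADPH 100 uM (dispensed conc.), cpd preinc 15 min RT; start with NADPH (500 uM addition) then DTNB (15 mM addition). Kinetic TNB absorbance, 405 nm filter. Four-parameter Hill fit across titration.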
# Pf growth 48h – inhibits P. falciparum growth in the first generation, 48 h; P. falciparum luciferase growth in erythrocytes, 48 h; Potency, µM (top dose mostly 28.7 µM), without a hit: at the top dose activity change, negative = inhibition, hits mostly inhibitors; 5.9% of 310,000 active; AID 504832; further: on the % scale 0 is the no-effect control and ±100 the full control effect
#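 Here the parasites carry a stable luciferase gene and grow inside erythrocytes in Albumax-based RPMI medium with compound for one erythrocytic cycle. Activity is scored as loss of luminescent signal.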
# Pf growth 96h – inhibits malaria parasite growth, 96 h; P. falciparum luciferase reporter growth, 96 h; Potency, µM (doses to about 28.7 µM), inactives show at the top dose activity change, negative = inhibition, most hits filed as inhibitors; 6.9% of 320,000 active; AID 504834; further: on the % scale 0 is the no-effect control and ±100 the full control effect
#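 Plates of compound plus infected erythrocytes (2% hematocrit, 0.05% parasitemia final) incubate 96 hours, 37 C, 5% CO2. Detection reagent added; reduced luminescence from the parasites' luciferase reporter flags inhibition.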
# Active calls of the source: *; i = inactive; ? = inconclusive; . = no result shown; [ ] = dose if it differs, or a comment. Rows were chosen to be rich in hits. Some 12% of all compounds tested hit in one or more screens of this group. Unless noted, the call rests on the fitted dose curve; in most records, active means well fitted curve in the direction sought with a large enough effect; inconclusive means small, poorly fitted or top-dose-only effect, or another doubt; inactive means no such curve, though single readings can be large; an effect the other way counts as inactive or inconclusive. Potency means the concentration at half of the fitted maximal effect.
SMILES,SARS PLpro yeast,AmpC inh no detg,AmpC detergent,Sm TGR block,Pf growth 48h,Pf growth 96h
CCCSc1ccc([C@@H]2[C@@H]3C(=O)N(CC)C(=O)[C@@H]3[C@]3(C(=O)OC)CCCCN23)cc1,2.0%,157.6%,.,.,.,.
Cc1oc(-c2ccc(C(=O)NCCC(C)C)cc2)nc1CS(=O)(=O)c1ccccc1,.,.,23.5%,35.5µM*,.,.
Cc1cc(C)c2c(n1)nn1c(N3CCN(Cc4ccccc4)CC3)cc(C)nc21,-3.5%,47.4%,?,?,-16.2%,.
CN1C(=O)/C(=C/c2ccc(OCc3ccc(F)cc3)cc2)NC1=S,-1.6%,-36.7%,-0.6%,-2.0%,1.3%[0.00184 µM],-19.9%
CC1=C(C(=O)Nc2ccccc2C)C(c2ccccn2)n2nc(SCc3ccccc3F)nc2N1 (stereo not drawn),.,.,9.1%,1.3%,.,.
Cc1ccc(NC2=CC(=O)CC(c3ccc(Cl)cc3)C2)cc1 (stereo not drawn),6.7%,?,-11.5%,2.2%,13.1µM*,?
CS(=O)(=O)c1cc([N+](=O)[O-])c(Sc2nc3ccccc3[nH]2)c([N+](=O)[O-])c1,-7.4%,22.4µM*,?,1.41µM*,-0.4%,.
CCc1nnc(NC(=O)c2cc(-c3ccco3)nc3ccccc23)s1,-0.6%,?,-18.5%,15.8µM*,-19.0%,29.4%
Cc1cc(O)c(-c2cc(C(=O)Nc3ccc(S(=O)(=O)N4CCOCC4)cc3)[nH]n2)cc1C,-2.0%,?,2.0%,3.3%,1.85µM*,i
O=C(CSc1nnc(CN2CCOCC2)n1-c1ccccc1)N1CCc2ccccc21,3.5%,-5.2%,0.0%,-2.8%,3.4%,13.1µM*
O=C(CSc1ccc2nnc(-c3ccncc3)n2n1)NCc1ccco1,14.2%,-6.0%,0.9%,3.16µM*,.,-30.0%
COc1cccc(C2NC(=O)c3n[nH]c(-c4cccs4)c32)c1 (stereo not drawn),.,.,0.1%,1.9%,.,.
O=C(Nc1c(-c2ccccc2)nc2sccn12)c1ccccc1,2.4%,-26.1%,-1.3%,-18.8%,6.3%,-9.4%
COc1ccc2oc(C(=O)N3CCN(S(=O)(=O)c4cccc([N+](=O)[O-])c4)CC3)c(C)c2c1,-0.7%,-11.3%,-5.1%,1.1%,?,8.28µM*
COC(=O)C1=C(C)NC(=O)NC1c1ccccc1 (stereo not drawn),-9.4%,-12.0%,?,-3.2%,-8.5%,?
CCn1c(=O)c2sccc2n2c(CCC(=O)Nc3ccc(C(C)C)cc3)nnc12,.,.,1.1%,-0.2%,.,.
COCCCNc1oc(-c2ccc(COc3ccccc3C)o2)nc1C#N,.,.,15.6%,-8.1%,.,.
COc1cc(-c2nc(CN(C)C(C)c3ccncn3)c(C)o2)ccc1F (stereo not drawn),0.1%,21.7%,-1.4%,31.6µM*,?,34.4%

# Bioassay records from PubChem BioAssay.
